Test results published in ChEMBL document CHEMBL1961873, “Compounds: GSK PKIS; Assays: Nanosyn kinase panel” (2012).

Legend:
[1] = target: T1, Serine/threonine-protein kinase Nek9 (Homo sapiens) (UniProt Q8TD19); conditions: at 1 µM;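 further: each value is a mean percent inhibition of NEK9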
T1 sequence (whole entry): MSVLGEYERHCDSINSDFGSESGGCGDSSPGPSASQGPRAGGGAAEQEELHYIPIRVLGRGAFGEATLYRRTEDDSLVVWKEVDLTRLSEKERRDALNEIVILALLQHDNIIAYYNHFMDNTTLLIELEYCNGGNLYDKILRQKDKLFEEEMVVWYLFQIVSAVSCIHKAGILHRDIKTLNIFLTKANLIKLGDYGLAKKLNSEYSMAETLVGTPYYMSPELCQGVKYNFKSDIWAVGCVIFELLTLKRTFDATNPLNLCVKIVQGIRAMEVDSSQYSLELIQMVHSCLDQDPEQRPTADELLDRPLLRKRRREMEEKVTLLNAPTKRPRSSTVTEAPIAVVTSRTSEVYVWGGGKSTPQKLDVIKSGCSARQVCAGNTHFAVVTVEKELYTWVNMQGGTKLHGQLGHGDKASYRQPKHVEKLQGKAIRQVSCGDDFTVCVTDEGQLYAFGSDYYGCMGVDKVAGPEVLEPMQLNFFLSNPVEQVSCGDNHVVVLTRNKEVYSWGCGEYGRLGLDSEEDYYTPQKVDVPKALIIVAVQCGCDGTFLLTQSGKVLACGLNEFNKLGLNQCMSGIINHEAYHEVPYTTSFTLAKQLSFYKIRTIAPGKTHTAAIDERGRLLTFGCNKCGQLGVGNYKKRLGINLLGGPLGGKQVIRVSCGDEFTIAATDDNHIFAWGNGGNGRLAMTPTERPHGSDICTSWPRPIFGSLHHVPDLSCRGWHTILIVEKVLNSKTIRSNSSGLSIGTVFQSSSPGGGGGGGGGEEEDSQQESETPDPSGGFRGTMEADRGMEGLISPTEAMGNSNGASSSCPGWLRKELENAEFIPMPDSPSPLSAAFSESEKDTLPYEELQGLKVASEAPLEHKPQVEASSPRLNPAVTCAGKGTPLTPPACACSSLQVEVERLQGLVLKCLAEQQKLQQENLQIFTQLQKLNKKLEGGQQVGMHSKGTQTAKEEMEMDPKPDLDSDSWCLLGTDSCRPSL

[2] = target: Serine/threonine-protein kinase PLK1 (Homo sapiens) (UniProt P53350); conditions: at 0.1 µM
[3] = target: Serine/threonine-protein kinase PLK1 (Homo sapiens) (UniProt P53350); conditions: at 1 µM
[4] = target: T2, Dual specificity protein kinase TTK (Homo sapiens) (UniProt P33981); conditions: at 0.1 µM
T2 sequence (whole entry): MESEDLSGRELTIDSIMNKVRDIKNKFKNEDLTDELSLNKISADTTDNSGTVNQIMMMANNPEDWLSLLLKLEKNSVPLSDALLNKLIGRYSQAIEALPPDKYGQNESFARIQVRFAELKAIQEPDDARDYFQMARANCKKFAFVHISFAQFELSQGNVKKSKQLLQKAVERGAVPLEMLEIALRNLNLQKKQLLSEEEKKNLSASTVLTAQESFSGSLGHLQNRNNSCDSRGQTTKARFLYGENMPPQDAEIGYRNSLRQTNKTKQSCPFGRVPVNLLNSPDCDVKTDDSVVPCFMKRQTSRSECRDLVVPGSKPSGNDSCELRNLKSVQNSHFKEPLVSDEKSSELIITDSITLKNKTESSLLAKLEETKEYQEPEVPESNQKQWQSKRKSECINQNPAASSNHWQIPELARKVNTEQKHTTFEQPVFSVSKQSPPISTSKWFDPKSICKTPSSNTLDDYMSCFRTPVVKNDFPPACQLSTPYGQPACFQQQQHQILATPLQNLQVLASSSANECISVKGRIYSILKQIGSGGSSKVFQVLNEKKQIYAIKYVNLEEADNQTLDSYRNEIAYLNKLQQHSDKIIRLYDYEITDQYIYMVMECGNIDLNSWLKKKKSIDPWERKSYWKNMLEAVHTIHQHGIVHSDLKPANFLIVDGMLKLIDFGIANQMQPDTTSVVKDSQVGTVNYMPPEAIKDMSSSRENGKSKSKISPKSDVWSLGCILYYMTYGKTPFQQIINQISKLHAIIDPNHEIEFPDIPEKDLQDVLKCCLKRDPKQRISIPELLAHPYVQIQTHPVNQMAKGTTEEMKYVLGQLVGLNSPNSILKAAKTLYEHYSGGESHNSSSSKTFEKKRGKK

[5] = test system: T3, Receptor-type tyrosine-protein kinase FLT3 (Homo sapiens), P36888 [D835Y]; conditions: at 1 µM
T3 sequence (whole entry): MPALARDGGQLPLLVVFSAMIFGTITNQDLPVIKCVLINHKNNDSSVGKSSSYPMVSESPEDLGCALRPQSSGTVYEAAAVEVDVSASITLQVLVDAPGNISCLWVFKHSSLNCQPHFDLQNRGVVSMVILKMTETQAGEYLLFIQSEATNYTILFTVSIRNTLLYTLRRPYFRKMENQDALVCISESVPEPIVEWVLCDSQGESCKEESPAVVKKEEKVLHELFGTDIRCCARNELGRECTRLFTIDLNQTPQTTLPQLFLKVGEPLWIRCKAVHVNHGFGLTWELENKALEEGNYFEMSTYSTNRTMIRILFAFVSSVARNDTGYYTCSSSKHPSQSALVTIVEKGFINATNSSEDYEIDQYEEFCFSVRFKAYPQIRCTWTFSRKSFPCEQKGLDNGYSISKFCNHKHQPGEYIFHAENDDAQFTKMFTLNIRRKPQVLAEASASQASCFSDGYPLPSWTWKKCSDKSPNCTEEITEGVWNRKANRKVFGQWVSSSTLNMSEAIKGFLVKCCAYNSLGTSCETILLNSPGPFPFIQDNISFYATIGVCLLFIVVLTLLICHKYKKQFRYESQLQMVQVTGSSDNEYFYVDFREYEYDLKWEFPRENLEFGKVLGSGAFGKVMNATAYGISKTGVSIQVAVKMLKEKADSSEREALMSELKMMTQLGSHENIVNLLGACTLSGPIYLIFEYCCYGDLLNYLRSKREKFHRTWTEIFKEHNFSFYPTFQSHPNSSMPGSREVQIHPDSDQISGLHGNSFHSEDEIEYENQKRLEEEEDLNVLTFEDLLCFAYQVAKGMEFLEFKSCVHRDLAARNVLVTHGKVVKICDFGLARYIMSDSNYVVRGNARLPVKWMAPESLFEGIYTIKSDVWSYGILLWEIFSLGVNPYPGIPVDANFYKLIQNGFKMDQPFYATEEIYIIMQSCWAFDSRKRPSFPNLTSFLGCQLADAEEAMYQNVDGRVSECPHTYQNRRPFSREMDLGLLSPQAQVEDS

[6] = target: Vascular endothelial growth factor receptor 3 (Homo sapiens) (UniProt P35916); conditions: at 0.1 µM
Vascular endothelial growth factor receptor 3 (Homo sapiens), sequence (P35916 whole entry): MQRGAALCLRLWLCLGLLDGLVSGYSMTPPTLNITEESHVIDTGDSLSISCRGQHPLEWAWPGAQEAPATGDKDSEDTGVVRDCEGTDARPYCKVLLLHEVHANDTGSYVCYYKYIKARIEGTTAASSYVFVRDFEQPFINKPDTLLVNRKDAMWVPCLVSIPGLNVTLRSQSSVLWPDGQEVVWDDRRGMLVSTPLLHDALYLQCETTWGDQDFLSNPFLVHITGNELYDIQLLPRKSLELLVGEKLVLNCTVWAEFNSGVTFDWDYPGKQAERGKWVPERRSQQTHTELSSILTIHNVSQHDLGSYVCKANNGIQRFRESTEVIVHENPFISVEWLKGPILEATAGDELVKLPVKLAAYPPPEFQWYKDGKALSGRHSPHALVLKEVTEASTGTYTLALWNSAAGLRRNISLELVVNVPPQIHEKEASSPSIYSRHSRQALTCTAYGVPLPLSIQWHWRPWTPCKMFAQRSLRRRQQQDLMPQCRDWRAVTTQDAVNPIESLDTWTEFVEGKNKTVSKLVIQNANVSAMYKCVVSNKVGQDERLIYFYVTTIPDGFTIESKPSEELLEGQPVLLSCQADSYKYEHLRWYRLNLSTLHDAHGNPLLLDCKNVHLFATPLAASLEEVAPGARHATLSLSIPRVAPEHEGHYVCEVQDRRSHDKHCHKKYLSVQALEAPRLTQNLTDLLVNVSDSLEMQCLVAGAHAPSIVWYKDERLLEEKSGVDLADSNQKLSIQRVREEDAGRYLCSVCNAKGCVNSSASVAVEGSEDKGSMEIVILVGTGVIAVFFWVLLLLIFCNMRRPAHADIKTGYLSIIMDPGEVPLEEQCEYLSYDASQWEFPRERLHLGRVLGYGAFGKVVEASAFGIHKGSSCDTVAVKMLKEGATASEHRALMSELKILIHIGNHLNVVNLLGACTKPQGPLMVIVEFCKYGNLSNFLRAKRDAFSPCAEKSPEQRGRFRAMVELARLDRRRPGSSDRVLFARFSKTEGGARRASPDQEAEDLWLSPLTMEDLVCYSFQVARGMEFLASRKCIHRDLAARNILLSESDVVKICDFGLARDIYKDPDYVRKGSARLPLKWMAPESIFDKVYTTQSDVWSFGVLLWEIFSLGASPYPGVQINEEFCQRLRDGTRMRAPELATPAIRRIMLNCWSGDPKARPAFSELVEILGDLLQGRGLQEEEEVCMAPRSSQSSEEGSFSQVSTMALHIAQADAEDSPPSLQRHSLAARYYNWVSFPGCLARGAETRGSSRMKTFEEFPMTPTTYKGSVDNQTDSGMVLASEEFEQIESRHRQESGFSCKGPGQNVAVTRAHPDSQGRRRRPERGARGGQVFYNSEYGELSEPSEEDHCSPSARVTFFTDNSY

[7] = target: Vascular endothelial growth factor receptor 3 (Homo sapiens) (UniProt P35916); conditions: at 1 µM
[8] = target: Macrophage colony-stimulating factor 1 receptor (Homo sapiens) (UniProt P07333); conditions: at 0.1 µM
Macrophage colony-stimulating factor 1 receptor (Homo sapiens), sequence (P07333 whole entry): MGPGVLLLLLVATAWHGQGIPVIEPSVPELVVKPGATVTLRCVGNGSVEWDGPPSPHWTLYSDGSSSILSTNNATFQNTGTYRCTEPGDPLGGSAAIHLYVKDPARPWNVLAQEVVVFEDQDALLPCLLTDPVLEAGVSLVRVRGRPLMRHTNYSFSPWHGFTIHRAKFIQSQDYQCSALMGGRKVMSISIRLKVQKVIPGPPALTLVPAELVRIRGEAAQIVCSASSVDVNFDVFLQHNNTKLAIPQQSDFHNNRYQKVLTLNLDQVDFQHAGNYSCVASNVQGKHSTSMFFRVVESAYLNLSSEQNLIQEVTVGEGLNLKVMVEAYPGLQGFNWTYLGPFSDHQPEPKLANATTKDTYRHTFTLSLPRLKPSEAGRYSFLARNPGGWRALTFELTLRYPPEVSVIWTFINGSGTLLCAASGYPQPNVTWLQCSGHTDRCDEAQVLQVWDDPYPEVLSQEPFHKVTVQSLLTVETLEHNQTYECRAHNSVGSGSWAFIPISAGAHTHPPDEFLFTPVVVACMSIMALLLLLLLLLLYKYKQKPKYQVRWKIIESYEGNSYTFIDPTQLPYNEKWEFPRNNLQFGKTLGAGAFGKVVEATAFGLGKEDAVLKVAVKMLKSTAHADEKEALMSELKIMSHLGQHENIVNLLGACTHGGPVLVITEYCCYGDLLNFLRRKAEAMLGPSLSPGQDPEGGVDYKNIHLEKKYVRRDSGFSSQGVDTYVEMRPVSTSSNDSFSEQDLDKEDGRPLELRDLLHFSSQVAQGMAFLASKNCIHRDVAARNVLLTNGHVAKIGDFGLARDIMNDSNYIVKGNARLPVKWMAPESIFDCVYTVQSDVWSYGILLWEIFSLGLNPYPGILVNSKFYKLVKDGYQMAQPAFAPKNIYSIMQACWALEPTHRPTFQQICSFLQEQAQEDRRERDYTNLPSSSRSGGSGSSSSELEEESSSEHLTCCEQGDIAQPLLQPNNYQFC

[9] = target: Macrophage colony-stimulating factor 1 receptor (Homo sapiens) (UniProt P07333); conditions: at 1 µM
[10] = target: Tyrosine-protein kinase Fyn (Homo sapiens) (UniProt P06241); conditions: at 0.1 µM
[11] = target: Tyrosine-protein kinase Fyn (Homo sapiens) (UniProt P06241); conditions: at 1 µM
[12] = target: Tyrosine-protein kinase HCK (Homo sapiens) (UniProt P08631); conditions: at 0.1 µM
[13] = target: Tyrosine-protein kinase HCK (Homo sapiens) (UniProt P08631); conditions: at 1 µM
[14] = target: Insulin-like growth factor 1 receptor (Homo sapiens) (UniProt P08069); conditions: at 0.1 µM
[15] = target: Insulin-like growth factor 1 receptor (Homo sapiens) (UniProt P08069); conditions: at 1 µM
[16] = target: Insulin receptor (Homo sapiens) (UniProt P06213); conditions: at 0.1 µM
Insulin receptor (Homo sapiens), sequence (P06213 28-758 limits assumed): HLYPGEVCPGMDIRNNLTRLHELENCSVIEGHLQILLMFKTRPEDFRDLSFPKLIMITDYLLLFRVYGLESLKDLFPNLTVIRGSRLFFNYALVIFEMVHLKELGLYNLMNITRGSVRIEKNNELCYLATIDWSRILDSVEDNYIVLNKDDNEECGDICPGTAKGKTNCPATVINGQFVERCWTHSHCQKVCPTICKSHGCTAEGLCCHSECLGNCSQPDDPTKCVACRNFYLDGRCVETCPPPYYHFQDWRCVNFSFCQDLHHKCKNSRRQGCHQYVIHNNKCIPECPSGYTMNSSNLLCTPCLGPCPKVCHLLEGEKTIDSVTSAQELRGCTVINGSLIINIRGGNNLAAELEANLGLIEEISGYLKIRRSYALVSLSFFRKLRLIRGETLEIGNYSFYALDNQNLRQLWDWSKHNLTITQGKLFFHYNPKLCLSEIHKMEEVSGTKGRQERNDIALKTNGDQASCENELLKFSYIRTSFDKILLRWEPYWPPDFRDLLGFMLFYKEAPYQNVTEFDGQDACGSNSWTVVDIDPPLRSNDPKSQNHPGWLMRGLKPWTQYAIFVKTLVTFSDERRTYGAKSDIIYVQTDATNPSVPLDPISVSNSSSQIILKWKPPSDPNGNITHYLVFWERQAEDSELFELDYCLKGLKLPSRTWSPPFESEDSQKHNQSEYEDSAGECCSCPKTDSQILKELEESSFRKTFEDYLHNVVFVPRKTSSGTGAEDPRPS
Insulin receptor (Homo sapiens), sequence (P06213 763-1382 limits assumed): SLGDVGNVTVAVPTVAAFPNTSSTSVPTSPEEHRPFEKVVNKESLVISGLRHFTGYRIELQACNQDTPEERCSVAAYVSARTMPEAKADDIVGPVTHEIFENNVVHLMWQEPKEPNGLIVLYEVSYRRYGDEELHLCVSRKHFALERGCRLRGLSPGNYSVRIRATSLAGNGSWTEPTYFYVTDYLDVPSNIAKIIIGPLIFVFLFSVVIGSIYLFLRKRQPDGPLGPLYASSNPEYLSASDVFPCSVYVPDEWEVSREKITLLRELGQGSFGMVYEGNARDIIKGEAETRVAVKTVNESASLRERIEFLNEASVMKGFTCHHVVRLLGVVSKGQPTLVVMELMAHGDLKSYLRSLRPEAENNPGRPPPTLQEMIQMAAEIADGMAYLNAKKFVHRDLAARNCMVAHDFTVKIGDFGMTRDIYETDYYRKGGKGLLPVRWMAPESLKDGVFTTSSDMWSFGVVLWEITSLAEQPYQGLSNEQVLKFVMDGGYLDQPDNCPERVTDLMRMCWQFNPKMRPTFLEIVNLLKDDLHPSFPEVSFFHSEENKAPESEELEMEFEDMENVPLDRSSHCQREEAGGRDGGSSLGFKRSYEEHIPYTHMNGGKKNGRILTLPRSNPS

[17] = target: Insulin receptor (Homo sapiens) (UniProt P06213); conditions: at 1 µM
[18] = target: Insulin receptor-related protein (Homo sapiens) (UniProt P14616); conditions: at 0.1 µM
Insulin receptor-related protein (Homo sapiens), sequence (P14616 27-742 limits assumed): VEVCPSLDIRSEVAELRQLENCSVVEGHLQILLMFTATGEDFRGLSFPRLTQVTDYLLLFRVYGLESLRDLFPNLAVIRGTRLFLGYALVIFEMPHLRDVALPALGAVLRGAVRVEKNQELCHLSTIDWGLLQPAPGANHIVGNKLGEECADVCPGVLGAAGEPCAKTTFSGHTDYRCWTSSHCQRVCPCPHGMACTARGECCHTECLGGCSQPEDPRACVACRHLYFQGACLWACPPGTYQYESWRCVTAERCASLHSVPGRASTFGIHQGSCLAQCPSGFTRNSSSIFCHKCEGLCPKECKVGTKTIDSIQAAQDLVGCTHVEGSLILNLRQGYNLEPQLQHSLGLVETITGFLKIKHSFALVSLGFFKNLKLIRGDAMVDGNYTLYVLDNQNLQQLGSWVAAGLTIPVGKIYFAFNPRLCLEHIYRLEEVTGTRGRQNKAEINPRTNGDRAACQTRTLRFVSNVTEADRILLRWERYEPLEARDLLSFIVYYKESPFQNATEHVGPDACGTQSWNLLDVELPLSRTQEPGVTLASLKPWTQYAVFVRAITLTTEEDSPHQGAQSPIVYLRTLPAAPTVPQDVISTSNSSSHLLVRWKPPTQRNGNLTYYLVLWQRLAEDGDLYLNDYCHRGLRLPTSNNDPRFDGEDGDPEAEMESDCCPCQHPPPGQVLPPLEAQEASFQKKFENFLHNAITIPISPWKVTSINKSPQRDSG
Insulin receptor-related protein (Homo sapiens), sequence (P14616 747-1297 limits assumed): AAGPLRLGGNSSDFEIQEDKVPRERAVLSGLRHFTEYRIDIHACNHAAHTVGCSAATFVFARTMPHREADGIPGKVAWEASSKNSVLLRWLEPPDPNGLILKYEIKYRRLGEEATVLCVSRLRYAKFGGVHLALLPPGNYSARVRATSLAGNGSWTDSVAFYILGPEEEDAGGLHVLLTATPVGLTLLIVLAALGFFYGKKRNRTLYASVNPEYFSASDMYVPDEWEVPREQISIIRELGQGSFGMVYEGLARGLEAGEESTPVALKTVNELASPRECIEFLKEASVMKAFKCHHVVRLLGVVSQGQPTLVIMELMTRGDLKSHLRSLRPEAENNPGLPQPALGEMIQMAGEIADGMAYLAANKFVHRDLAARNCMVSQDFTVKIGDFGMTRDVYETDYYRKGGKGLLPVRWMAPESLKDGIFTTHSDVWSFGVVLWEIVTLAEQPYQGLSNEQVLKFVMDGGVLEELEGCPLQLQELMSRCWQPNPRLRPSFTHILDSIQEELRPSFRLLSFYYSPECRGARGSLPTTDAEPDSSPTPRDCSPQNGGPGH

[19] = target: Insulin receptor-related protein (Homo sapiens) (UniProt P14616); conditions: at 1 µM
[20] = target: T4, Tyrosine-protein kinase ITK/TSK (Homo sapiens) (UniProt Q08881); conditions: at 0.1 µM;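 further: mean percent inhibition of ITK from the GSK PKIS screen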
T4 sequence (whole entry): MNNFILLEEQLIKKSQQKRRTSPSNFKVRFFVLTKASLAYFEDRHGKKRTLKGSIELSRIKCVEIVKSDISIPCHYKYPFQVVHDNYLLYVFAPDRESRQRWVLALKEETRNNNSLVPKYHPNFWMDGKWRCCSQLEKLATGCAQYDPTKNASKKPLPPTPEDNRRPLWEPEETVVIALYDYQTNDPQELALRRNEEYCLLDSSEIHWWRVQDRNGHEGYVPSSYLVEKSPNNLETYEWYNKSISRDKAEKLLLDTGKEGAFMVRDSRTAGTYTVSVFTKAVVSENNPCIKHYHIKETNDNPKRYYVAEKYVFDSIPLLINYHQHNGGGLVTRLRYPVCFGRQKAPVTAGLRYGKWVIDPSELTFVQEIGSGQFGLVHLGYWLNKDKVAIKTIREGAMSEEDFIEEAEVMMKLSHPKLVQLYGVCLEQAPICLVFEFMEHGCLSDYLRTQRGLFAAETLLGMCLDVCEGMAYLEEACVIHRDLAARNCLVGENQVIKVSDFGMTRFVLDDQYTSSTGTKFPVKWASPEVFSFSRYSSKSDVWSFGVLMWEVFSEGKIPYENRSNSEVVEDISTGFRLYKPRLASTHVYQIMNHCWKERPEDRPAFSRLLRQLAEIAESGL

| SMILES | inhibition [1] [%] | inhibition [2] [%] | inhibition [3] [%] | inhibition [4] [%] | inhibition [5] [%] | inhibition [6] [%] | inhibition [7] [%] | inhibition [8] [%] | inhibition [9] [%] | inhibition [10] [%] | inhibition [11] [%] | inhibition [12] [%] | inhibition [13] [%] | inhibition [14] [%] | inhibition [15] [%] | inhibition [16] [%] | inhibition [17] [%] | inhibition [18] [%] | inhibition [19] [%] | inhibition [20] [%] |
| --- | --- | --- | --- | --- | --- | --- | --- | --- | --- | --- | --- | --- | --- | --- | --- | --- | --- | --- | --- | --- |
| Cc1ccc(-c2cc3c(NC(=O)C4CC4)ncnc3o2)cc1 | 4.87 | 3.28 | 2.79 | 6.01 | 3.4 | 3.84 | 9.25 | 20.6 | 66.9 | 6.5 | 5.49 | 7.39 | 21.8 | 5.44 | 5.98 | 5.37 | 5.18 | 5.59 | 2.34 | 1.76 |
| N#Cc1cccc(Nc2ncc(-c3ccccc3)o2)c1 | 4.83 | 2.12 | 1.8 | 6.6 | 9.89 | -0.11 | 3.1 | 3.05 | 14.6 | 1.43 | 10.8 | 0.69 | 7.33 | 0.34 | 0.27 | 1.81 | 4.42 | 0.61 | -0.06 | 1.16 |
| CNC(=O)c1ncccc1Nc1nc(Nc2cc3c(cc2OC)CCCN3C(=O)CN(C)C)nc2[nH]ccc12 | 8.8 | 79.8 | 92.8 | 12.8 | 2.75 | 2.84 | 2.27 | 7.05 | 3.9 | 1.75 | 2.48 | 5.56 | 8.62 | 97 | 97.9 | 100 | 98.1 | 78.2 | 94.3 | 1.95 |
| COc1cc(Nc2ncc(-c3ccccc3)o2)cc(OC)c1 | 7.35 | 4.62 | 2.5 | 10 | 36.7 | 1.25 | 9.4 | 14.5 | 56.3 | 2.7 | 26.5 | 8.41 | 19.9 | -0.03 | 4.18 | 1.03 | 5.64 | 2.92 | 2.43 | -0.12 |
| CC1=C(C(=O)Nc2ccc3[nH]ncc3c2)C(c2ccc(F)cc2)N=C(c2ccc(C(F)(F)F)nc2)N1 (stereo not given) | -1.51 | 1.85 | 1.78 | 3.99 | 1.9 | 1.85 | 0.82 | 3.03 | 2.25 | 4.17 | 3.27 | 4.24 | 12.2 | 3.5 | 3.35 | 3.82 | 1.7 | 1.92 | 1.25 | 1.64 |
| COc1cc2c(cc1Nc1nc(Nc3cccc(F)c3C(N)=O)c3cc[nH]c3n1)N(C(=O)CN1CCN(C(C)C)CC1)CC2 | 6.33 | 4.96 | 25.8 | 11.4 | 2 | -0.29 | 4.32 | -0.95 | 5.37 | 1.51 | 2.53 | 1.66 | 2.73 | 57.8 | 87.7 | 69.1 | 88.2 | 6.85 | 44.3 | 1.77 |
